Shiga inhibitor: A qHTS for Small Molecule Inhibitors of Shiga Toxin; AID 2315, 2010; inhibition, % at 38.7 µM; Vero cells, Shiga toxin protein synthesis inhibition reporter; hit rate 9.2% among 290,000; in the data active = inhibition mostly above about 28%, no sharp cut-off; inactive = mostly below about 43%
Cycloheximide cs: Cycloheximide Counterscreen for Small Molecule Inhibitors of Shiga Toxin. cell reporter, cycloheximide protein synthesis inhibition counterscreen. max response, %. hit rate 12% among 300,000. AID 2314, 2010; in the data active = max response mostly above about 13%, no sharp cut-off; inactive = mostly below about 14%; also: read at 38.3 µM for the half of the compounds with a filed dose
Pf growth 96h: Primary qHTS for delayed death inhibitors of the malarial parasite plastid, 96 hour incubation; P. falciparum luciferase reporter growth, 96 h; Potency, µM (titrated, usually from 28.7 µM), usual class: inhibitors; hit rate 6.9% among 320,000
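Cell-based qHTS: luciferase-tagged P. falciparum in erythrocytes (2% hematocrit, 0.05% parasitemia final) incubated with compounds for 96 hours, 37 C, 5% CO2; luciferase detection reagent then added and luminescence measured.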
Pf growth 48h: Primary qHTS for delayed death inhibitors of the malarial parasite plastid, 48 hour incubation; P. falciparum luciferase growth in erythrocytes, 48 h; hit rate 5.9% among 310,000; Potency, µM (doses to about 28.7 µM), actives largely listed as inhibitors; AID 504832, 2011
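A one-generation exposure of luciferase-tagged malaria parasites in RPMI 1640/Albumax erythrocyte culture, 37 C and 5% CO2. Inhibition is inferred from decreased luminescence after adding detection reagent.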
Of the large screens only hits and unclear results are named; the others gave an inactive call. This is a sample that favours compounds with a hit; in the whole collection about 21% have one here. Unless noted, calls follow the shape of the dose curve; as a rule, active = well fitted inhibition curve with a large enough effect; inconclusive = small, poorly fitted or top-dose-only effect, or another doubt; inactive = no such curve, though single readings can be large or run the other way.

Cc1nc(/C(N)=N/OC(=O)c2c(-c3ccccc3Cl)noc2C)cs1	Pf growth 96h 10µM, Pf growth 48h inconclusive
O=S(=O)(NCc1nnc2ccccn12)c1ccc(Cl)cc1	none (no result: Shiga inhibitor, Cycloheximide cs)
CCOc1ccc(CC(=O)NNC(=S)NC)cc1Br	none
O=C(COC(=O)c1ccccc1NC(=O)c1ccco1)Nc1ccc2c(c1)OCO2	Cycloheximide cs 17
Cc1nc2ncnn2c(N2CCN(c3cccc(C(F)(F)F)c3)CC2)c1C	Pf growth 48h inconclusive
O=C(O/N=C(\c1ccccc1)c1ccccn1)c1ccc(Cl)c(Cl)c1	Pf growth 96h inconclusive
CCN(C(=O)Cc1cccs1)c1nnc(-c2cccnc2)s1	Shiga inhibitor 48, Cycloheximide cs 28
O=C(/C=C/c1ccco1)NCC1(c2ccccc2)CCCC1	Shiga inhibitor 47.6, Cycloheximide cs 105.3, Pf growth 48h inconclusive
Cc1c(N=Cc2nc3ccccc3n2C)c(=O)n(-c2ccccc2)n1C	Shiga inhibitor 64, Cycloheximide cs 49
N/C(=N\OC(=O)Cc1ccccc1[N+](=O)[O-])c1ccccn1	Shiga inhibitor 139, Cycloheximide cs 49, Pf growth 96h inconclusive
O=C(NCc1cccs1)C1CC(c2ccc(Cl)cc2)=NO1 (stereo not drawn)	Cycloheximide cs 13
COCC1CCCCN1C(=O)c1cccc(OC2CCN(S(C)(=O)=O)CC2)c1 (stereo not drawn)	Cycloheximide cs 15.6, Pf growth 96h inconclusive
O=C(NCc1nnc(SCC(=O)N2CCCC2)o1)c1ccccc1	none
CNC(=O)c1csc(-c2ccc(Cl)cc2)n1	Shiga inhibitor 46.7, Cycloheximide cs 38.4
COc1ccc(OCCN2C(=O)NC3(CCc4ccccc4C3)C2=O)cc1 (stereo not drawn)	none
CCOc1cc(-c2nc(-c3ccc(C)nc3OC)no2)cc(OCC)c1OCC	none (no result: Pf growth 96h)
O=C(N/N=C/c1ccccn1)c1ccco1	Shiga inhibitor 71, Cycloheximide cs 47
CCN(CC)CCN(Cc1cc2cc(C)ccc2[nH]c1=O)C(=S)Nc1ccccc1	Pf growth 48h inconclusive
COC(=O)CNc1nc(Cl)nc(Nc2ccc(C)cc2)n1	Pf growth 96h inconclusive
Cc1ccc2c(c1)Cc1c(C(=O)NN3CCCCC3)nn(-c3ccc(Cl)cc3Cl)c1-2	none (no result: Pf growth 96h, Pf growth 48h)
COc1ccc(C2Nc3ccccc3C(=O)N2c2ccc(C)cc2)cc1Cn1nc(C)c([N+](=O)[O-])c1C (stereo not drawn)	Cycloheximide cs 47, Pf growth 96h inconclusive, Pf growth 48h inconclusive
Brc1ccc(NCc2cccc3ccccc23)nc1	Cycloheximide cs 26.5 (no result: Pf growth 48h)
N/C(=N\OC(=O)c1ccc(Cl)cc1Cl)c1ccccn1	none
COc1ccc(-c2cc(C(=O)Nc3cccc(C(C)=O)c3)no2)cc1	none (no result: Pf growth 96h, Pf growth 48h)
CCC(=O)Nc1nnc(S(=O)(=O)N2c3ccccc3CC2C)s1 (stereo not drawn)	none
CN(C)C(Cc1ccccc1)C(=O)c1ccc(-c2ccccc2)cc1 (stereo not drawn)	Pf growth 96h inconclusive (no result: Pf growth 48h)
O=C1CN(CC(=O)N2CCOCC2)c2ccccc2O1	Shiga inhibitor 98.1, Cycloheximide cs 34.1, Pf growth 48h inconclusive
CC(C)CNS(=O)(=O)c1ccc(CCC(=O)NCCC2=CCCCC2)cc1	Pf growth 48h inconclusive
COc1ccc(CCn2c(C(C)C)nc3c(c(=O)c4ccccc4n3C)c2=O)cc1	Pf growth 96h 1.85µM, Pf growth 48h 11.7µM
Cc1ccc(Cl)cc1NC(=O)c1ccccc1OCC(=O)N1CCOCC1	Pf growth 96h inconclusive, Pf growth 48h inconclusive
CCc1nc2c(oc3ccccc32)c(=O)[nH]1	Cycloheximide cs 22.1, Pf growth 48h inconclusive
Cc1onc(-c2ccccc2)c1C(=O)OCCOc1ccc([N+](=O)[O-])cc1[N+](=O)[O-]	Pf growth 96h 4.1µM (no result: Pf growth 48h)
Cc1cccc(/C=N/NC(=O)c2ccc(NC(=O)c3ccc(Cl)cc3)cc2)n1	Cycloheximide cs 11
O=C(NC(=S)NNC(=O)c1ccccc1O)c1ccccc1	Shiga inhibitor 55, Pf growth 96h inconclusive, Pf growth 48h inconclusive
N#C/C(=C(/O)COc1ccccc1)c1nc2ccccc2s1	none
OC1c2ccccc2N=C2CCCN21 (stereo not drawn)	none (no result: Pf growth 96h, Pf growth 48h)
Cc1cnc(C(=O)OCc2csc(CC(=O)Nc3ccccc3C)n2)cn1	Pf growth 48h inconclusive
O=C(O)c1ccc(-n2cccc2/C=C2/NC(=O)N(c3cccc(Cl)c3)C2=O)cc1	none
O=C(Nc1ccc2c(c1)OCO2)c1c(Cl)nc2sccn12	Shiga inhibitor 103, Cycloheximide cs 25
CCOC(=O)c1cnc2ccccc2c1NCc1ccco1	Shiga inhibitor 52, Cycloheximide cs 23, Pf growth 96h inconclusive, Pf growth 48h inconclusive
O=C(OCC(=O)C12CC3CC(CC(C3)C1)C2)c1ccccn1	none
N/C(=N\OCc1ccc([N+](=O)[O-])cc1)c1ccncc1	Shiga inhibitor 58, Cycloheximide cs 27
O=C(NNC(=O)c1ccccc1Cl)c1ccccc1Cl	Cycloheximide cs 18
O=C1NC(=O)c2cc(Oc3ccc([N+](=O)[O-])cc3)ccc21	none
C[C@H](NC(=O)Cc1cc(F)cc(F)c1)C(=O)N[C@@H](C(=O)OC(C)(C)C)c1ccccc1	none (no result: Pf growth 96h, Pf growth 48h)

Screening results from PubChem BioAssay.
